The record followed here is PubChem BioAssay (Tox21).

Inconclusive results are not listed. Values without a mark were called inactive. Active and inactive are the calls of the source. Calls come from the whole dose curve; as a rule, active = well fitted activation curve with a large enough effect in the repeat runs; inconclusive = weak or mixed curves; inactive = flat fitted curve, though single readings scatter.
% is set by controls: 0 for no effect and ±100 for the full control effect.

The test is described as follows: A CellTox Green Cytotoxicity Assay to monitor cytotoxicity in HepG2 cells - 16 hour (AID 1224876). Note: nearly all actives have a fitted effect of over 45% in size. The following applies: CellTox Green fluorescence; series mostly up to 76.8 µM; cytotoxicity increase: at the top concentration. An excerpt:
National Center for Advancing Translational Sciences [NCATS]
NIH Chemical Genomics Center [NCGC]
U.S. Environmental Protection Agency [EPA]
National Institutes of Environmental Health Sciences [NIEHS]
National Toxicology Program [NTP]
Cell-based models are critical for drug discovery. Determining the natural cytotoxic effects resulting from test compounds is an essential research activity. A CellTox Green Cytotoxicity Assay to monitor cytotoxicity in real time of continues cell culture during 40 hours of the compound treatment was used to screen Tox21 10K library compounds in HepG2 cells. CellTox Green Cytotoxicity Assay is a nonlytic, homogeneous, biofluorescent method to measure cytotoxicity in cell culture after experimental manipulation. The assay system uses a proprietary asymmetric cyanine dye that is excluded from viable cells but preferentially stains the dead cell's DNA. […] Viable cells produce no appreciable increases in fluorescence. Therefore, the fluorescence signal produced by the binding interaction with dead cell DNA is proportional to cytotoxicity.
The mixture of HepG2 cell suspension and reagents were dispensed at 600cells/6 ul/well in 1536-well tissue culture treated black solid bottom plates using a Multidrop dispenser. After the assay plates were incubated at a 37 C/5% CO2 incubator for 5 hours, 23 nL of compounds dissolved in DMSO, positive and negative controls was transferred to the assay plate by a pintool work station. The plates were incubated at 37 C for 40 hours. The fluorescence intensity were measured at 0h, 8h, 16h, 24h, 32h and 40h time points using ViewLux plate reader during compound treatment.
Regarding `CCC(Br)(CC)C(=O)NC(N)=O`, the “cytotoxicity increase” value is 0.673%. Take `Cc1ccc(N)cc1C`: the “cytotoxicity increase” value was -12.5%. Turning to `Cc1cc(=O)[nH]o1`, the “cytotoxicity increase” value is 2.15%. Same read-out and setting: with `COc1cc(CC(C)N)cc2c1OCO2` (stereo not given) the figure was -4.5%. With `O=C(C(Cl)(Cl)Cl)C(Cl)(Cl)Cl`, the “cytotoxicity increase” value was -4.66%.

Take `OCCCBr`: the “cytotoxicity increase” value is -10.6%.

Consider `CC(Cl)C(C)Cl` (stereo not given), for which the “cytotoxicity increase” value was -10.7%. As for `O=C1c2ccccc2C(=O)C1C(=O)C(c1ccccc1)c1ccccc1`, the “cytotoxicity increase” value is 1.29% [at 35.3 µM].

Take `CCOP(=O)(OCC)O/C(=C/Cl)c1ccc(Cl)cc1Cl`: the “cytotoxicity increase” value is 1.12%. With `Cc1ccccc1CCl`, the “cytotoxicity increase” value was 0.665%. Still for that read-out and setting: with `CCCCC(CC)COP(=O)(Oc1ccccc1)Oc1ccccc1` (stereo not given) the figure was 2.73%. For the molecule `O=C(O)c1ccccc1C(=O)Nc1cccc2ccccc12`, the “cytotoxicity increase” value was -8.79%. For the molecule `CC(C)(CCl)C(=O)Cl`, the “cytotoxicity increase” value is -10.7%.

For the molecule `CCCN(CCC)c1c([N+](=O)[O-])cc(S(C)(=O)=O)cc1[N+](=O)[O-]`, the “cytotoxicity increase” value was -9.98%. Still for that read-out and setting: with `CCCCN=C=O` the figure was 2.22%; with `COC(=O)c1cncn1C(C)c1ccccc1` (stereo not given), -4.56% [at 35.3 µM]; with `C=CC(=O)OCC(C)C`, -2.5%. For the molecule `C=CCOC(C)=O`, the “cytotoxicity increase” value is 5.93%.

Turning to `COC(=O)C(Br)CBr` (stereo not given), the “cytotoxicity increase” value was 3.21%.

`C[C@H]1CNCCc2ccc(Cl)cc21`: the “cytotoxicity increase” value is 13.7% [at 35.3 µM]. As to `Cn1cc[n+](C)c1` (tested in a mixture with another compound), the “cytotoxicity increase” value is 1.97%. On the same count and under the same terms, with `CCO[C@H]1O[C@@H]2OC3(C)CC[C@H]4[C@H](C)CC[C@@H]([C@H]1C)[C@@]24OO3` the figure was -0.589% [at 35.3 µM]. Same read-out and setting: with `CCOC(=O)COc1cc(-c2nn(C)c(OC(F)F)c2Cl)c(F)cc1Cl` the figure was -7.81%; with `COC1=CC(=O)O[C@@H](CCc2ccccc2)C1`, 0.0422%. `ClCc1ccccc1`: the “cytotoxicity increase” value was -2.96%.

As for `CCOc1ccc(C(C)(C)COCc2cccc(Oc3ccccc3)c2)cc1`, the “cytotoxicity increase” value was -23.4%. `COC(=O)C(C)N(C(=O)Cc1ccccc1)c1c(C)cccc1C` (stereo not given): the “cytotoxicity increase” value is 27.2%.

On to `Nc1nc(=S)[nH][nH]1`, for which the “cytotoxicity increase” value is -5.42%.

With `CCCCCCCCOC(=O)c1ccc(C(=O)OCCCCCCCC)c(C(=O)OCCCCCCCC)c1`, the “cytotoxicity increase” value was 1.02%. Turning to `CCCCOC(=O)c1ccccc1C(=O)OCc1ccccc1`, the Potency result was “inactive”.

Take `O=C(O)COc1ccc(Cl)cc1`: the “cytotoxicity increase” value is -16.5%. On to `CCOC(=O)[C@]1(c2ccccc2)Oc2ccccc2[C@@H]1N`, for which the “cytotoxicity increase” value was -5.97%.

As to `Brc1ccccc1`, the “cytotoxicity increase” value is -1.12%.

In the case of `CCOP(=S)(OCC)Oc1cc(Cl)c(Br)cc1Cl`, the “cytotoxicity increase” value was -7.76%. `C=CCN1CC[C@]23c4c5ccc(O)c4O[C@H]2C(=O)CC[C@@]3(O)[C@H]1C5`: the “cytotoxicity increase” value is 13.1% [at 35.3 µM].

`N#Cc1ccc(Cl)cc1`: the “cytotoxicity increase” value was -10.7%.

For the molecule `O=C(Nc1ccccc1)Nc1cnns1`, the “cytotoxicity increase” value was -6.73%. As for `Cc1ccccc1C(=O)Nc1cccc(OC(C)C)c1`, the “cytotoxicity increase” value is -3.47%. Same read-out and setting: with `CC/C(=N\OC/C=C/Cl)C1=C(O)CC(C2CCOCC2)CC1=O` (stereo not given) the figure was 0.0488%; with `C=CC(=O)OC`, -7.91%.
